Results: PubChem BioAssay (NCATS)
Where “and” joins values, the source holds several entries; their conditions need not be identical. Equal entries are not always repeated. Results filed as inconclusive are left out. Calls of active or inactive are those of the source. The call rests on the fitted dose curve; in most records, active means well fitted curve in the direction sought with a large enough effect; inconclusive means small, poorly fitted or top-dose-only effect, or another doubt; inactive means no such curve, though single readings can be large; an effect the other way counts as inactive or inconclusive.

Experiments:
[1] = molecular target: Cellular tumor antigen p53 (Homo sapiens) (UniProt P04637); test: Primary qHTS for small molecule compounds that upregulate eGFP-tagged delta133p53alpha (in N-terminal) cells. (AID 2060322); settings: NCI-H358 eGFP-delta133p53alpha fluorescence, 24 h; activation: active compounds read high; further: nearly all actives have a fitted effect of over 75% in size; further: potency means the concentration at half of the fitted maximal effect;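 on activation: cells pre-induced with doxycycline then dosed without doxycycline; series mostly up to about 56 µM; 0% = DMSO vehicle and 100% = reference activator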
Summary of the method: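 NCI-H358 cells pre-induced 24 h with 10 ng/ml doxycycline for eGFP-delta133p53alpha, plated dox-free and exposed 24 h at 37C to titrated compounds. Fixed, Hoechst-stained; gated GFP peak intensity by laser scanning cytometry, normalized to DMSO (0%) and 57.5 uM 5-azacytidine (100%).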

[2] = molecular target: Retinaldehyde dehydrogenase 3 (Homo sapiens) (UniProt P47895); test: qHTS for Inhibitors of the Aldehyde Dehydrogenase Family (ALDH1A3) Primary screen (AID 2061315);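 further: plate controls were DMSO vehicle for no effect and reference inhibitor for full effect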
[3] = BET inhibitor-based combinations targeting novel dependencies in MECOM-rearranged (r) AML: SET-2 cell line (AID 2202231); settings: SET-2 AML cells viability, CellTiter-Glo luminescence, 48 h; viability: active compounds read low, concentration not given here; further: nearly all actives have a fitted effect of over 35% in size; further: potency means the concentration at half of the fitted maximal effect;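 on viability: plate controls were DMSO treated cells for no effect and wells without cells for full effect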
Summary of the method: (§1)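 500 cells/well; 11-pt dose curve; 48 h, standard incubator; CellTiter-Glo luminescence after 15 min RT; DMSO/empty-well normalization; AUC plus Z-AUC (mean-centered within each line).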

[4] = BET inhibitor-based combinations targeting novel dependencies in MECOM-rearranged (r) AML: OCI-AML3 cell line (AID 2202232); settings: Potency: OCI-AML3 viability; further: nearly all actives have a fitted effect of over 35% in size; further: potency means the concentration at half of the fitted maximal effect
Summary of the method: as §1

[5] = BET inhibitor-based combinations targeting novel dependencies in MECOM-rearranged (r) AML: MV-4-11 cell line (AID 2202233); further: nearly all actives have a fitted effect of over 45% in size; further: potency means the concentration at half of the fitted maximal effect
Summary of the method: (§2)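 Cells were plated at 500 per well and exposed to each drug across an 11-point dose range for 48 hr at standard incubator conditions. Viability was read by CellTiter-Glo luminescence, and activity was expressed as AUC and per-cell-line Z-transformed AUC.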

[6] = BET inhibitor-based combinations targeting novel dependencies in MECOM-rearranged (r) AML: UCSD-AML1 cell line (AID 2202235); further: nearly all actives have a fitted effect of over 40% in size; further: potency means the concentration at half of the fitted maximal effect
Summary of the method: as §2

[7] = BET inhibitor-based combinations targeting novel dependencies in MECOM-rearranged (r) AML: AML-191 cell line (AID 2202236; further: nearly all actives have a fitted effect of over 35% in size; further: potency means the concentration at half of the fitted maximal effect)
Summary of the method: as §1

[8] = BET inhibitor-based combinations targeting novel dependencies in MECOM-rearranged (r) AML: AML-194 cell line (AID 2202237; further: nearly all actives have a fitted effect of over 40% in size; further: potency means the concentration at half of the fitted maximal effect)
Summary of the method: as §1

[9] = BET inhibitor-based combinations targeting novel dependencies in MECOM-rearranged (r) AML: HNT-34 cell line (AID 2202234); further: nearly all actives have a fitted effect of over 35% in size; further: potency means the concentration at half of the fitted maximal effect
Summary of the method: as §2

Cellular tumor antigen p53 (Homo sapiens), sequence (P04637 whole entry, looked up): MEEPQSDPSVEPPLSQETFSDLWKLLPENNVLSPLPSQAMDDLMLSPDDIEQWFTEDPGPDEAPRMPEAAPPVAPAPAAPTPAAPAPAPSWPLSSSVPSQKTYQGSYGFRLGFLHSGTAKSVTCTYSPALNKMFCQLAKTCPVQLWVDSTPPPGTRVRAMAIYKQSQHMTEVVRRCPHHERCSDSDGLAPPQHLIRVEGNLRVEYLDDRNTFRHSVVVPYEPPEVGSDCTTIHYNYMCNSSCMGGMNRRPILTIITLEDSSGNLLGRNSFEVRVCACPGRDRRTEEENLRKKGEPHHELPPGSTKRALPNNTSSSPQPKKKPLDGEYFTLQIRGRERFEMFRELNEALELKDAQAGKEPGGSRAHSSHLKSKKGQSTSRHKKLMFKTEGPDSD

C/C=C/C=C/C(O)=C1\C(=O)[C@]2(C)C3C(C(=O)CC/C=C/C)=C(O)C4(C)C1[C@]1(C)O[C@@]4(O)[C@@]3(C)O[C@@]12O
inactive: activation [1] 1.53% | Potency [2]

COCCCNCC1COc2ccccc2O1 (stereo not given)
inactive: activation [1] -6.68% | Potency [2]

COCc1c(O)c(C(=O)O)c(C)c2c1OC(=O)c1c(C)cc(O)c(CO)c1O2
inactive: activation [1] 0.893% | Potency [2]

CCCn1cnc2c(NCc3ccccc3)nc(N[C@H](CC)CO)nc21
inactive: activation [1] 2.33% | Potency [2]

CCc1c[nH]c2ncnc(N3CC[C@](N)(CNC(=O)c4ccc(F)cc4F)C3)c12
inactive: activation [1] 22.3% | Potency [2]

CC(=O)NC(Cc1c[nH]c2ccccc(=O)c12)C(=O)O (stereo not given)
inactive: activation [1] -2.29% | Potency [2]

COc1ccc([C@@]2(O)c3c(ccc4c3OC(C)(CCC=C(C)C)C=C4)NC(=O)[C@@H]2OC)cc1 (stereo not given in full)
inactive: activation [1] -6.87% | Potency [2]

CC(/C=C/C=C(\C)C(=O)O[C@@H]1O[C@H](CO[C@@H]2O[C@H](CO)[C@@H](O)[C@H](O)[C@H]2O)[C@@H](O)[C@H](O)[C@H]1O)=C\C=C\C=C(C)\C=C\C=C(/C)C(=O)O[C@@H]1C[C@](O)(C(=O)O)C[C@@H](O)[C@H]1OC(=O)/C=C/c1ccc(O)c(O)c1
inactive: activation [1] 16% | Potency [2]

Nc1ccccc1NC(=O)c1ccc(CNc2nccc(-c3cccnc3)n2)cc1
inactive: activation [1] 65.9% | Potency [2]
active: Potency [3] 1.66 µM | Potency [4] 1.32 µM | Potency [5] 0.662 µM | Potency [6] 1.32 µM | Potency [7] 1.66 µM | Potency [8] 1.66 µM

CN(c1ncccc1CNc1nc(Nc2ccc3c(c2)CC(=O)N3)ncc1C(F)(F)F)S(C)(=O)=O
active: Potency [1] 24.3 µM | Potency [3] 6.61 µM | Potency [4] 6.61 µM | Potency [5] 0.833 µM | Potency [9] 5.25 µM | Potency [6] 5.9 µM | Potency [7] 4.68 µM

Cc1cc(NC(=O)Nc2ccc(N(C)C)cc2)c2cc(F)cc(F)c2n1
active: Potency [4] 8.11 µM
inactive: activation [1] -0.105% | viability [3] 94.3%

COc1cc(OC2CCN(C)CC2)ccc1Nc1ncc2c(n1)n(C1CCCC1)c(=O)n2C
active: Potency [3] 4.68 µM | Potency [4] 13.2 µM | Potency [5] 3.32 µM | Potency [9] 13.2 µM | Potency [6] 14.8 µM | Potency [7] 18.6 µM
inactive: activation [1] 2.88%

O=C(NOCC(O)CO)c1cc(Br)c(F)c(F)c1Nc1ccc(I)cc1F (stereo not given)
active: Potency [4] 0.0166 µM | Potency [5] 0.209 µM | Potency [9] 1.05 µM
inactive: activation [1] 6.51% | viability [3] 95.8%

COc1ccc(-c2nc3ccc(C4=NNC(=O)CC4C)cc3[nH]2)cc1 (stereo not given)
active: Potency [4] 18.6 µM | Potency [5] 11.8 µM | Potency [9] 8.33 µM | Potency [6] 11.8 µM
inactive: activation [1] 15.8% | Potency [2]

O=C(/C=C/C#Cc1cccc(NS(=O)(=O)c2ccccc2)c1)NO
inactive: activation [1] -10.1%
active: Potency [3] 0.407 µM | Potency [4] 0.574 µM | Potency [5] 0.182 µM | Potency [9] 0.723 µM | Potency [6] 0.645 µM | Potency [7] 0.723 µM

CCOc1cc(C(C)(C)C)ccc1C1=N[C@@](C)(c2ccc(Cl)cc2)[C@@](C)(c2ccc(Cl)cc2)N1C(=O)N1CCN(CC(=O)N2CCOCC2)CC1
active: Potency [4] 11.5 µM | Potency [5] 1.63 µM | Potency [6] 4.09 µM | Potency [7] 7.28 µM | Potency [8] 9.17 µM
inactive: activation [1] 35.5% | Potency [2]

Oc1ccc(-c2ccc(-c3cc(Nc4cccc(CNC5CC5)c4)n[nH]3)cc2)c(O)c1
active: Potency [1] 43.2 µM | Potency [3] 7.42 µM | Potency [4] 1.86 µM | Potency [5] 1.18 µM | Potency [9] 3.72 µM | Potency [6] 2.35 µM | Potency [7] 2.95 µM

OCCC#Cc1nc(-c2ccc(F)cc2)c(-c2ccncc2)n1CCCc1ccccc1
inactive: activation [1] 17.2% | viability [3] 100%

Cn1nnc2c(C(N)=O)ncn2c1=O
inactive: activation [1] 0% and 2.62% | viability [3] 102% | Potency [4] | Potency [5] | Potency [9]

COc1ccc(/C=C/C(=O)Nc2ccccc2C(=O)O)cc1OC
inactive: activation [1] 22.3% and 8.92% | Potency [2] | viability [3] 104% | Potency [4] | Potency [9] | Potency [6] | Potency [7] | Potency [8]

NC(=O)Nc1cc(-c2ccc(CN3CCOCC3)cc2)sc1C(N)=O
inactive: activation [1] 3%
active: Potency [3] 10.5 µM | Potency [4] 0.934 µM | Potency [5] 0.332 µM | Potency [9] 1.18 µM | Potency [6] 1.32 µM | Potency [7] 2.63 µM
